Vif-A3F inh: inhibitors of Vif-A3F interaction; Potency, µM (series often up to 46.1 µM), inactives show at the highest dose activity, negative = active; hit rate 0.2% among 390,000; HeLa A3F-eYFP + Vif (tagged APOBEC3F with the HIV-1 protein that degrades it), YFP fluorescence increase; also: % of control where 0% means no effect; nearly all actives have a fitted effect of over 65% in size
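Fluorescence increase (Ex 488/Em 500-530) after overnight compound treatment at 37 deg C flags inhibition of Vif-driven A3F-eYFP loss in stable HeLa A3F-eYFP/Vif cells seeded overnight beforehand.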
Epigenetic reg: derepresses silenced GFP reporter in murine cells; Potency, µM (series often up to 53.9 µM), inactives show at the top dose GFP activation, most hits filed as activators; AID 1865; hit rate 0.2% among 280,000; murine LDR cells, GFP reporter derepression, 30 h; also: % of control where 0% means no effect; nearly all actives have a fitted effect of over 60% in size
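Murine LDR cells bearing a silenced CMV-driven GFP reporter were exposed to compound for 30 h at 37 C. After PBS washes, GFP-positive cells (20-120 um objects) counted by laser-scanning microplate cytometry.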
PINK1 expr mod: changes PINK1 expression; PINK1 immunofluorescence, high-content cytometry, 24 h; Potency, µM (doses to about 76.6 µM), inactives show at the top dose activation (PINK1 increase), usual class: activators; hit rate 0.2% among 410,000; active = well fitted activation curve with a large enough effect; inconclusive = small, poorly fitted or top-dose-only effect; cell line not stated here; also: % of control where 0% means no effect; nearly all actives have a fitted effect of over 65% in size
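Readout is PINK1 immunofluorescence, quantified alongside mitochondrial, cell and nuclear markers by laser-scanning microplate cytometry. Cells from a stable line were exposed to compound titrations (5 concentrations) for 24 hours, with CCCP controls.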
Vif-A3G inh: inhibitors of Vif-APOBEC3G interaction; Potency, µM (highest dose often 46.1 µM), for the others: top-dose activity, negative = active, hits mostly inhibitors; HeLa A3G-eYFP + Vif (tagged APOBEC3G with the HIV-1 protein that degrades it), YFP fluorescence, overnight; AID 602310; Q9HC16; hit rate 0.076% among 410,000; also: % is scaled to controls: 0 for no effect and ±100 for the full control effect; nearly all actives have a fitted effect of over 60% in size
Target sequence (Q9HC16 whole entry, looked up): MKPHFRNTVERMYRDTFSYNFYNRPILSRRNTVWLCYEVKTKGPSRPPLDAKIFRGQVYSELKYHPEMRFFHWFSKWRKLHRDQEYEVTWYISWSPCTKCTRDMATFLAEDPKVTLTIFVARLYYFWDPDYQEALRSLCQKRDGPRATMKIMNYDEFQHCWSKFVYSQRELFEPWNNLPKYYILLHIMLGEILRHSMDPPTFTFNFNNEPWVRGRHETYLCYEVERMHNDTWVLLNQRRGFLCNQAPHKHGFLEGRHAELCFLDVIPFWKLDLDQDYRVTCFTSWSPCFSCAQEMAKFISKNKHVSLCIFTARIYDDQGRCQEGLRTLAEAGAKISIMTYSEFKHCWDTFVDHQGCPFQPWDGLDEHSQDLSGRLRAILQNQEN
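Read-out is eYFP fluorescence (Ex 488/Em 500-530) from Vif-expressing HeLa A3G-eYFP cells; more signal means A3G escaped Vif-mediated degradation. Cells plated overnight, compound pinned in, incubated overnight at 37 deg C.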
GLS inh: inhibitors of human glutaminase (GLS); O94925; GLS enzymatic activity, qHTS titration; Potency, µM (series often up to 45.5 µM), for the others: at the top dose activity change, negative = inhibition, most hits filed as inhibitors; hit rate 0.21% among 410,000; also: % is scaled to controls: 0 for no effect and ±100 for the full control effect
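hKGA; 45 mM KH2PO4 pH 8.2 + 0.02% Tween-20; cpd via pin tool; 1 mM Gln soln; GluOx/HRP/Amplex Red; RT 30 min; fluor. t0 & final.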
An asterisk follows results filed as active; ? = inconclusive; · = no result shown; ! = not confirmed by another sample; [ ] = remark or other dose. Rows were chosen to be rich in hits. Some 0.7% of all compounds tested hit in one or more screens of this group. Unless noted, calls follow the shape of the dose curve; as a rule, active = well fitted curve in the direction sought with a large enough effect; inconclusive = small, poorly fitted or top-dose-only effect, or another doubt; inactive = no such curve, though single readings can be large; an effect the other way counts as inactive or inconclusive. Potency is read from the fitted curve at half-maximal effect.

SMILES | Vif-A3F inh | Epigenetic reg | PINK1 expr mod | Vif-A3G inh | GLS inh
Cc1ccc(C2C3CN(C(C)C)CC=C3C(C#N)=C(N)C2(C#N)C#N)cc1 (stereo not drawn) | ? | 2% | 25µM* | -25% | -22%
CC(NC(=O)c1ccco1)c1nnc2n1CCN(Cc1ccc(N(C)C)cc1)CC2 (stereo not drawn) | · | · | 1% | · | ·
COc1cc(=O)n2c(c1C(=O)N(C)Cc1ccsc1)CCN(Cc1c(C)nn(C)c1Cl)CC2 | · | · | 1% | · | ·
CC1CN(Cc2cccn2-c2ncccn2)Cc2cc(Cl)ccc2O1 (stereo not drawn) | · | · | 1% | · | ·
Cc1cc(C)cc(Nc2nc3ccccc3c(=O)[nH]2)c1 | ? | 2% | -4% | 10% | -10%
O=C(c1ccc(N2CCC(NCCCn3ncc4ccccc43)CC2)cc1)N1CCc2ccccc2C1 | · | · | 1% | · | ·
CCn1nc(C)c(CN2Cc3ccccc3OC(c3ccccc3OC)C2)c1C (stereo not drawn) | · | · | -1% | · | ·
Cc1ccc(Cl)cc1NC(=O)COC(=O)CC(C)(C)CC1=NS(=O)(=O)c2ccccc2N1 | -2% | 0% | 2% | 1% | 2%
O=C1/C(=C/c2ccc(O)cc2)SC(=S)N1CC1CCCO1 (stereo not drawn) | 22µM* | 7% | ? | -1% | 1%
COc1cc(OC)cc(C(=O)N2CCCC(n3cc(C(=O)NCC(C)C)nn3)C2)c1 (stereo not drawn) | · | · | 0% | · | ·
O=S1(=O)N=C(N(CCO)/N=C/c2ccc(Cl)cc2)c2ccccc21 | -8% | · | 1% | -1% | -11%
Cn1c(N2CCC(C(N)=O)CC2)nc2c1c(=O)n(Cc1ccc(Br)cc1)c(=O)n2C | -5% | · | 3%[38.3 µM] | -7% | 13µM*
CN(NS(=O)(=O)c1ccc(Br)cc1)c1nc(C(F)(F)F)nc2ccccc12 | 0% | 0% | 16µM* | -1% | 3%
COc1ccc(C(NC(=O)C(C)C)c2ccc3cccnc3c2O)cc1 (stereo not drawn) | -5% | 3.5µM* | 1% | -22% | 0%
CCOC(=O)c1[nH]c2ccc(OC)cc2c1NS(=O)(=O)c1ccc(Cl)s1 | 2% | 0% | 0% | 0% | 7.1µM*
O=C(NCc1nc2ncc(Br)cc2[nH]1)c1ccccc1 | 2% | 3% | -2% | -2% | 1%
CCOC(=O)NC(=O)/C(C#N)=N\Nc1ccc(Cl)cc1 | -4% | 0% | -1% | 4% | 27%
COc1cc2cc(Oc3ccc4ccc(=O)oc4c3)c(=O)oc2cc1OC1OC(COC(=O)CC(C)(O)CC(=O)O)C(O)C(O)C1O (stereo not drawn) | 8% | -3% | 0% | -2% | ?
COc1ccc2[nH]c(=O)cc(C(=O)O)c2c1 | -3% | 0% | -1% | 1% | 14µM*
C(=C1NCCN1)c1cccc2ccccc12 | · | · | · | · | -6%
Cc1ccc(S(=O)(=O)CCSc2nc(C)cc(C(F)(F)F)c2C#N)cc1 | ? | ? | 1% | 11µM* | 5%
COc1ccc(N/C=C\C(=O)c2ccc(Br)cc2)cc1OC | 32µM* | ? | 40µM* | -29% | 13%
CC(Oc1ccccc1)C(=O)NC1C(=O)N2C(C(=O)O)C(C)(C)S[C@@H]12 (stereo partly drawn) | · | 0% | 2% | · | ·
O=C(NCc1ccccc1Cl)c1cccc2c1C(=O)c1ccc(-c3ccc(OC(F)(F)F)cc3)cc1S2(=O)=O | 13µM* | · | ? | -9% | -3%
CCN1C(=O)CC(CC(=O)N2CCC(c3nc4ccc(F)cc4[nH]3)CC2)(c2ccccc2C)C1=O (stereo not drawn) | · | · | 1% | · | ·
SMILES | Vif-A3F inh | Epigenetic reg | PINK1 expr mod | Vif-A3G inh | GLS inh
Oc1c(CN2CCc3ccccc3C2)cc(Cl)c2cccnc12 | ? | 4µM* | 2% | -13% | 3%
COc1cc(O)c2c(c1)C(=O)c1cc(C)cc(O)c1C2=O | · | 5% | 0% | · | ·
CC(CS(=O)(=O)c1ccc2c(c1)NC(=O)CS2)C(=O)NCc1ccccc1Cl (stereo not drawn) | -2% | · | -1% | -8% | 11µM*
CCC1(C2CCN(Cc3cc4ccccc4o3)CC2)NC(=O)N(CC2COc3ccccc3O2)C1=O (stereo not drawn) | · | · | 0% | · | ·
CSc1ccc(/C=N/Nc2nc(C)cc(=O)[nH]2)cc1 | 13% | -3% | 4% | -1% | -6%
CCN(CC)c1ccc(C=C2C(=O)OC(c3ccccc3)OC2=O)cc1 (stereo not drawn) | -20% | 1% | 2% | -1% | 2%
COC(=O)c1cc(Cl)c(NC(=O)/C=C/c2ccc(Cl)cc2Cl)cc1OC | 5% | -1% | 14µM*! | -6% | -1%
CCSc1nnc(NC(=O)NC(CC)(C(F)(F)F)C(F)(F)F)s1 | 1% | 2% | 22µM* | -9% | -11%
COc1ccc(OC)c(C(=O)N(Cc2cc3cccc(C)c3nc2N2CCC(O)CC2)C2CC2)c1 | · | · | 1% | · | ·
Cc1ccc(NC(=O)CN2C(=O)N/C(=C/c3cccn3-c3ccc(C(=O)O)cc3)C2=O)cc1 | 1% | 0% | 9% | 4% | 5µM*
Cc1cc(Br)ccc1NC(=S)Nc1cccc([N+](=O)[O-])c1 | 2% | -1% | 40µM* | -1% | 2%
CS(=O)(=O)c1ccc2c(c1)sc1nc(=O)c(/C=C3/C=CC(=O)C(O)=C3)c(N)n12 | -21% | -2% | -1% | 4% | -8%
Cc1cc(C(F)(F)F)c(C#N)c(SCC(=O)Nc2nc3cc(Br)ccc3s2)n1 | ? | -3% | 14µM* | ? | 4%
Cc1ccc(S(=O)(=O)c2c(C)cc(C)nc2Cl)c(C)c1 | 3% | -6% | -2% | -4% | 13µM*
CCOc1cccc(CN2CCC(n3cc(C(=O)N4CCCCC4)nn3)CC2)c1O | · | · | -1% | · | ·
COc1cc2nc(N3CCCC(O)C3)c(CNCc3ccccc3F)cc2c(OC)c1OC (stereo not drawn) | · | · | 2% | · | ·
Cc1ccc(CNc2ccc3c(c2)OCO3)cc1 | 25µM* | 15% | ? | 22µM* | 3%
Cc1cccc(-c2noc(-c3ccc(NCc4ccco4)c([N+](=O)[O-])c3)n2)c1 | 10µM* | -4% | 2% | 1% | 4%
CC(C)COc1ccc(C(=O)N/C(=C/c2cccc([N+](=O)[O-])c2)C(=O)O)cc1 | -9% | 0% | 1% | 10µM* | 1%
Cc1ncc(C(O)c2ccc(N(C)C)cc2)n1Cc1ccccc1 (stereo not drawn) | -6% | · | 0% | 0% | 30%
O=C1N/C(=C/c2cccn2-c2ccc(F)cc2)C(=O)N1Cc1ccccc1F | ? | 14% | 18% | -5% | -9%
CN1CCN(Cc2cc(COCc3ccccc3)c3cccnc3c2O)CC1 | ? | 3.5µM* | -1% | -6% | 4µM*
Cc1cc(C)cc(C(=O)N/N=C/c2ccoc2)c1 | -6% | · | 2% | ? | 2%
